# Assay outcomes (PubChem BioAssay)
# JMJD2E inh – JMJD2E (human) inhibition; Potency, µM (top dose mostly 57.1 µM), inactives show top-dose activity change, negative = inhibition, most hits filed as inhibitors; actives 1.6% (n = 230,000); JMJD2E catalytic domain, FDH-coupled NADH fluorescence (FDH is formaldehyde dehydrogenase);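 also: 0% = wells with enzyme and -100% = buffer wells without enzyme; nearly all actives have a fitted effect of over 50% in size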
# KAT2A inh – inhibitors of human GCN5L2 histone acetyltransferase; Q92830; actives 0.21% (n = 390,000); Potency, µM (top dose mostly 58.9 µM), without a hit: top-dose activity change, negative = inhibition, most hits filed as inhibitors; GCN5L2 HAT assay, ThioGlo1 CoA-SH fluorescence; AID 504327; also: % is scaled to controls: 0 for no effect and ±100 for the full control effect
#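 Fluorescence readout, Ex340nm/Em540nm: ThioGlo1 (50uM final) reacts with free CoA thiol released as 20nM GCN5L2 acetylates H3(1-25) peptide (75uM) using acetyl-CoA (70uM). Compound and enzyme sat 15 min beforehand; 20 min room-temperature reaction.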
# Sfp PPTase inh – inhibitors of Bacillus subtilis Sfp phosphopantetheinyl transferase; Q9F4F7; Biochemical Sfp PPTase activity, qHTS; Potency, µM, for inactives: largest response in the series, negative = inhibition, usual class: inhibitors; actives 3.5% (n = 310,000); AID 1490;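 also: the enzyme is Sfp with the accession as filed and its product quenches rhodamine fluorescence; 0% = enzyme reaction without inhibitor and -100% = no enzyme wells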
#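 Sfp 15 nM + cpd, 15 min RT; start w/ rhodamine-CoA 5 uM, BHQ-2-YbbR 12.5 uM (final); 50 mM Hepes pH 7.6, 10 mM MgCl2, 0.01% NP-40, 0.01% BSA; read 525/598 nm at 0 and 30 min.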
# IMPase Li cell – membrane-permeable IMPase blocker, potentiated with lithium | CHO-M1 cells, IP1 TR-FRET (IP-One), carbachol + lithium | AID 1457 | Potency, µM (highest dose often 59.4 µM), for inactives: at the highest dose activity, negative = IMPase inhibition, usual class: inhibitors | actives 0.35% (n = 210,000);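 also: IP1 builds up when IMPase is blocked and the TR-FRET signal falls; plate controls were basal vehicle for no effect and high inhibitor control for full effect; nearly all actives have a fitted effect of over 50% in size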
#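 Concentration–response in CHO-M1 cells, lithium-potentiated; 30 min at 37C. IP1 detected by competitive TR-FRET after 10 min lysis at RT. Hill-fitted AC50.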
# NPSR antag – blocks cAMP signaling of the human neuropeptide S receptor | CHO-NPSR cells, cAMP TR-FRET, antagonist mode | Potency, µM (highest dose often 38.3 µM), inactives show at the top dose activity change, negative = inhibition, most hits filed as inhibitors | actives 1% (n = 220,000); also: % is scaled to controls: 0 for no effect and ±100 for the full control effect; nearly all actives have a fitted effect of over 50% in size
# Target sequence (Q6W5P4 whole entry, looked up): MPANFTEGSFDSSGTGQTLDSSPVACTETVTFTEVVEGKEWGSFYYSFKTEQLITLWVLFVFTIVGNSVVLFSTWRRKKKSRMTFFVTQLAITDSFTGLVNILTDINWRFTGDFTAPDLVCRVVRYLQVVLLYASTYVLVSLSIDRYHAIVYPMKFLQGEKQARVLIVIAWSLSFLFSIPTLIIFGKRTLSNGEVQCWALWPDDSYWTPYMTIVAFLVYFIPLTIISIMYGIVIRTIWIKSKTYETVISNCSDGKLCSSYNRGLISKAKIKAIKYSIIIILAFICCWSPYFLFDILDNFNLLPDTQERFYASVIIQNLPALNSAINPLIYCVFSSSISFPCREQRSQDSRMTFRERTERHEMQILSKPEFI
# Epigenetic derep – epigenetic control regulation, reporter derepression; AID 1865; murine LDR cells, GFP reporter derepression, 30 h; actives 0.2% (n = 280,000); Potency, µM (highest dose often 53.9 µM), for inactives: top-dose GFP activation, actives largely listed as activators; also: % of control where 0% means no effect; nearly all actives have a fitted effect of over 60% in size
#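 In this reporter-derepression format, murine cells bearing a silenced integrated CMV-GFP locus incubate with test compound (30 h, 37 C), then are washed and imaged; fluorescent objects of 20–120 um count as induced cells.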
# The depositor's hits bear a star; ? = inconclusive; · = not tested or not shown; [ ] = remark or other dose. An excerpt weighted towards active compounds, which were near 3.6% of everything screened. Unless noted, calls follow the shape of the dose curve; as a rule, active = well fitted curve in the direction sought with a large enough effect; inconclusive = small, poorly fitted or top-dose-only effect, or another doubt; inactive = no such curve, though single readings can be large; an effect the other way counts as inactive or inconclusive. Potency is read from the fitted curve at half-maximal effect.
SMILES,JMJD2E inh,KAT2A inh,Sfp PPTase inh,IMPase Li cell,NPSR antag,Epigenetic derep
CCOC(=O)c1cc(-c2ccc([N+](=O)[O-])cc2)nc2c1c(=O)[nH]c(=O)n2Cc1ccccc1,·,-6%,4%,·,·,·
COc1ccc(Cc2nnc(NN)[nH]c2=O)cc1OC,·,1%,45µM*,·,·,·
S=C(Nc1ccccc1)Nc1nccs1,5%,-12%,?,-4%,?,13µM*
CC1(C)CC(=O)C2=C(C1)OC1=C(C(=O)CC(C)(C)C1)C2c1cc([N+](=O)[O-])cc([N+](=O)[O-])c1O,2%,0%,11µM*,10%,-51%,1%
COc1ccc(-c2nnc(SCC(=O)NCCc3ccc(OC)c(OC)c3)nc2-c2ccc(OC)cc2)cc1,·,-10%,·,·,·,-1%
CCSc1nnc(NC(=O)c2ccc3ccccc3n2)s1,-3%,0%,?,0%[38.3 µM],7.9µM*,?
Cc1ccc(NC2=CC(=O)c3sc(C)nc3C2=O)cc1,·,40%,-11%,·,·,·
O=c1c2c([N+](=O)[O-])cc([N+](=O)[O-])cc2sn1Cc1ccccc1,·,1.3µM*,2.2µM*,·,·,·
COc1ccc(S(=O)(=O)N(CCO)c2ccccc2CN(C)CC=Cc2ccc(Cl)cc2)cc1,·,9%,-3%,29%,·,2%
Cc1[nH]c(-c2ccc3c(c2)OCO3)nc1C(=O)O,?,-12%,56µM*,4%[38.3 µM],-10%[46.1 µM],0%
O=C(Nc1ccc2nc(-c3ccco3)c(-c3ccco3)nc2c1)N1CCCCCC1,?,14µM*,14µM*,28%,10µM*,-5%
CC(C)Cn1c(=O)c2sccc2n2c(CCCC(=O)NCc3ccccc3Cl)nnc12,·,-11%,·,·,·,-5%
O=C(O)c1ccccc1OS(=O)(=O)O,·,-11%,3%,·,·,·
CCCCC/C=C\C/C=C\CCCCCCCCCC(=O)NC(C)C(=O)O (centres undefined),4%,·,13%,17%,·,-1%
Cc1ccc2c(c1)S/C(=C\c1cccc[n+]1C)N2CCO,·,-6%,?,·,·,·
COc1ccc(CC(=O)Nc2nccs2)cc1OC,5%,3%,5%,4%,12%,0%
C/C=C/C=C/C(=O)Nc1nccs1,-1%,7%,35µM*,1%,12%,1%
COc1ccc(N2CCN(C(=O)c3ccccc3F)CC2)c([N+](=O)[O-])c1,-8%,-7%,-1%,·,-3%,0%
NC(=S)N/N=C/c1c[nH]c2ccc(OCc3ccccc3)cc12,·,-13%,32µM*,·,·,·
COc1ccc2c([N+](=O)[O-])c(Cl)[nH]c2c1,16µM*,-17%,-12%,8%,15%,-5%
C=CC(=O)CC,·,·,·,2%,·,·
O=C(Cn1cnc([N+](=O)[O-])n1)N/N=C/c1cc(Cl)ccc1O,22µM*,-9%,21%,-1%,6%,1%
c1ccc2c(c1)OCC(c1nnc3sc(-c4cnccn4)nn13)O2 (centres undefined),-4%,-15%,20µM*,20%[38.3 µM],-19%[46.1 µM],0%
